In PubChem BioAssay (NCATS) one finds Potency data, which are given here for 14 compounds.

Common to all, as to experiment: qHTS profiling for inhibitors of Plasmodium falciparum proliferation (AID 504749); further: nearly all actives have a fitted effect of over 60% in size
Common to all, as to conditions: P. falciparum in erythrocytes, SYBR Green DNA, 72 h; series mostly up to 28.7 µM
(Quantitative high-throughput screening tests each substance at several concentrations.)

The subject of experiment [1] is CP325. A digest of the protocol: (§1)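 Readout was DNA-dye fluorescence from lysed cultures, ex 485/em 535 nm. Parasitized red cells had grown 72 h with compound; data scaled between 0.29 uM artemisinin and DMSO wells and corrected using vehicle-only plates.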
Experiment [2] relates to CP329. A digest of the protocol: as §1
The test system of experiment [3] is CP335. The method, boiled down: as §1
Experiment [4] concerns DFO2036. A digest of the protocol: as §1
The test system of experiment [5] is DIV14. The method, boiled down: as §1
Experiment [6] concerns DIV17. A digest of the protocol:
as §1

The test system of experiment [7] is DIV30. The method, boiled down: as §1
For experiment [8], the system named is Dd2. A digest of the protocol:
as §1

Experiment [9] has as its system ECU. The method, boiled down: as §1
For experiment [10], the system named is FAB9. A digest of the protocol:
as §1

Experiment [11] relates to GB4. The method, boiled down: as §1
For experiment [12], the system named is HB3. A digest of the protocol: as §1
Experiment [13] concerns ICS. The method, boiled down: as §1
The subject of experiment [14] is JCK. The method, boiled down:
as §1

Experiment [15] deals with N140. A digest of the protocol:
as §1

Experiment [16] deals with PAD. A digest of the protocol:
as §1

Experiment [17] concerns PC26. The method, boiled down: as §1
The subject of experiment [18] is P93_24. A digest of the protocol: as §1
The subject of experiment [19] is P94_40. A digest of the protocol: as §1
For experiment [20], the system named is PC15. A digest of the protocol: as §1

Several values for one entry are separate records, joined by “and”; a condition that tells them apart may be missing. Identical values can stand only once. Inconclusive results are not listed. Activity calls are given as the source filed them. The call rests on the fitted dose curve; in most records, active means well fitted inhibition curve with a large enough effect; inconclusive means small, poorly fitted or top-dose-only effect; inactive means flat fitted curve, though single readings scatter.
Potency means the concentration at half of the fitted maximal effect.

`CCOc1ccc2nc(S(N)(=O)=O)sc2c1`: the Potency result in [1], in experiment [2], in experiment [3], in experiment [4], in [5] and in [6] was “inactive” throughout. The Potency entry in [7], in experiment [8], in [9], in [10], in [11] and in experiment [12] was “inactive” in each case. Moreover, the Potency result in [13], in experiment [14], in [15], in experiment [16] and in experiment [17] was “inactive” throughout.
Take `CCCCCCCCCCCCCCCCCC(=O)O`: the Potency entry in experiment [1], in experiment [2], in [3], in experiment [4], in [5] and in [6] was “inactive” in each case. The Potency result in experiment [7], in experiment [8], in [9], in experiment [10], in experiment [11] and in experiment [12] was “inactive” each time. The Potency entry in [13], in experiment [14], in [15], in [18], in experiment [19] and in experiment [16] was “inactive” in each case. The Potency result in [20] and in [17] was “inactive” each time.
`C=CCCCCCCCCC(=O)O`: the Potency result in experiment [1], in [2], in experiment [3], in experiment [4], in experiment [5] and in [6] was “inactive” in each case. Further, the Potency entry in experiment [7], in experiment [8], in experiment [9], in experiment [10], in [11] and in [12] was “inactive” each time. Besides, the Potency result in experiment [13], in experiment [14], in experiment [15], in experiment [18], in experiment [19] and in [16] was “inactive” in each case. Moreover, the Potency entry in experiment [20] and in [17] was “inactive” in each case.
Take `CN1CCN(c2cc3c(nn2)Oc2ccccc2N3C)CC1`: the Potency entry in experiment [1], in experiment [2], in [3], in experiment [4], in [5] and in experiment [6] was “inactive” each time. Moreover, the Potency result in [7], in experiment [8], in [9], in experiment [10], in experiment [11] and in experiment [12] was “inactive” throughout. For the same compound, the Potency result in [13], in [14], in experiment [15], in experiment [18], in experiment [19] and in [16] was “inactive” each time. In addition, the Potency result in [20] and in experiment [17] was “inactive” in each case.
Turning to `C=CC(N)CCC(=O)O` (centres undefined), the Potency result in experiment [1], in [2], in experiment [3], in experiment [4], in experiment [5] and in experiment [6] was “inactive” throughout. Also, the Potency result in experiment [7], in experiment [8], in [9], in experiment [10], in experiment [11] and in experiment [12] was “inactive” each time. Moreover, the Potency result in experiment [13], in experiment [14], in [15], in [18], in [19] and in experiment [16] was “inactive” in each case. In addition, the Potency entry in [20] and in experiment [17] was “inactive” throughout.
On to `CC1(C)C[C@@H]1C(=O)N/C(=C\CCCCSC[C@H](N)C(=O)O)C(=O)O`, for which the Potency entry in [1], in experiment [2], in [3], in experiment [4], in experiment [5] and in experiment [6] was “inactive” each time. In addition, the Potency entry in [7], in experiment [8], in experiment [9], in experiment [10], in experiment [11] and in [12] was “inactive” in each case. Further, the Potency result in experiment [13], in experiment [14], in [15], in experiment [18], in experiment [19] and in experiment [16] was “inactive” in each case. The Potency entry in [20] and in experiment [17] was “inactive” throughout.
Regarding `CC1(C)S[C@@H]2[C@H](NC(=O)[C@H](NC(=O)N3CCN(S(C)(=O)=O)C3=O)c3ccccc3)C(=O)N2[C@H]1C(=O)O`, the Potency result in experiment [1], in [2], in [3], in experiment [4], in experiment [5] and in experiment [6] was “inactive” throughout. The Potency result in [7], in experiment [8], in experiment [9], in experiment [10], in experiment [11] and in experiment [12] was “inactive” in each case. The Potency result in experiment [13], in experiment [14], in experiment [15], in experiment [18], in experiment [19] and in [16] was “inactive” in each case. Moreover, the Potency entry in experiment [20] and in [17] was “inactive” throughout.
On to `Cc1c(Nc2ncccc2C(=O)O)cccc1C(F)(F)F`, for which the Potency result in [1], in experiment [2], in experiment [3], in [4], in [5] and in [6] was “inactive” in each case. In addition, the Potency entry in experiment [7], in [8], in experiment [9], in [10], in [11] and in experiment [12] was “inactive” in each case. The Potency result in experiment [13], in experiment [14], in experiment [15], in [18], in experiment [19] and in experiment [16] was “inactive” each time. Also, the Potency result in experiment [20] and in experiment [17] was “inactive” each time.
As for `CCCCCCCCCCCCCCCC(=O)OC(C)C`, the Potency result in [1], in [2], in experiment [3], in [4], in [5] and in experiment [6] was “inactive” throughout. Besides, the Potency result in experiment [7], in experiment [8], in [9], in experiment [11], in experiment [12] and in experiment [13] was “inactive” each time. For the same compound, the Potency result in experiment [14], in experiment [15], in experiment [18], in [19], in experiment [16] and in experiment [20] was “inactive” each time. In experiment [17], the Potency entry is “inactive”.
`O=C(Nc1ccc(C(=O)O)c(O)c1)c1ccccc1`: the Potency entry in [1], in [2], in experiment [3], in experiment [4], in [5] and in experiment [7] was “inactive” in each case. Moreover, the Potency entry in experiment [8], in [9], in [10], in experiment [11], in [12] and in experiment [13] was “inactive” in each case. Moreover, the Potency entry in experiment [14], in experiment [15], in experiment [19], in experiment [16], in [20] and in experiment [17] was “inactive” in each case.
Consider `Oc1c(Br)cc(Br)c2cccnc12`, for which the Potency entry in experiment [1], in [2], in experiment [3], in [4], in [5] and in experiment [6] was “inactive” throughout. For the same compound, the Potency entry in experiment [7], in experiment [8], in experiment [9], in [10], in experiment [11] and in experiment [12] was “inactive” throughout. The Potency result in experiment [14], in [15], in [18], in experiment [19], in [16] and in [20] was “inactive” in each case. For the same compound, the Potency result in [17] was “inactive”.
For the compound `Nc1cc(-c2ccncc2)c[nH]c1=O`, the Potency entry in experiment [1], in experiment [2], in experiment [3], in experiment [4], in experiment [6] and in [7] was “inactive” each time. In addition, the Potency entry in experiment [8], in experiment [9], in experiment [10], in experiment [11], in [12] and in experiment [13] was “inactive” each time. Moreover, the Potency result in [14], in experiment [15], in experiment [18], in [19], in [16] and in [20] was “inactive” each time.
As to `CN1[C@@H]2CC[C@H]1CC(OC(c1ccccc1)c1ccccc1)C2` (some centres undefined), the Potency result in [1], in experiment [2], in experiment [10] and in [12] was “inactive” in each case. For the same compound, the Potency is 12.6 µM (active) in experiment [4]; 2.39 µM (active) and 1.9 µM (active) in experiment [5]; 5.36 µM (active) and 4.26 µM (active) in experiment [6]; 6.31 µM (active) in experiment [8]; 8.49 µM (active) in experiment [11]; 10 µM (active) and 11.2 µM (active) in experiment [13]. The Potency in [14] was 11.2 µM (active); in experiment [19] it was 10 µM (active); in [16] it was 11.2 µM (active); in experiment [20], 10 µM (active).
As for `O=C(O)c1ccccc1Nc1cccc(C(F)(F)F)c1`, the Potency result in experiment [1], in [2], in experiment [3], in experiment [4], in experiment [6] and in experiment [7] was “inactive” in each case. Further, the Potency entry in experiment [8], in [9], in experiment [10], in [11], in [12] and in experiment [13] was “inactive” in each case. Further, the Potency result in [14], in experiment [15], in experiment [18], in experiment [19], in [16] and in [20] was “inactive” throughout. Besides, in [17], the Potency result was “inactive”.
